Assay results published in PubChem BioAssay (NCATS).
Results filed as inconclusive are left out. Where a call stands in place of a potency, no number is given. Unmarked numbers belong to inactive results. Activity calls are given as the source filed them. The call rests on the fitted dose curve; in most records, active means well fitted curve in the direction sought with a large enough effect; inconclusive means small, poorly fitted or top-dose-only effect, or another doubt; inactive means no such curve, though single readings can be large; an effect the other way counts as inactive or inconclusive.

How the values were obtained:
[1] = target: Aldehyde dehydrogenase, mitochondrial (Homo sapiens) (UniProt P05091); assay: qHTS for Inhibitors of the Aldehyde Dehydrogenase Family (ALDH2) Primary screen (AID 2061308); further: nearly all actives have a fitted effect of over 55% in size
[2] = target: Retinaldehyde dehydrogenase 3 (Homo sapiens) (UniProt P47895); assay: qHTS for Inhibitors of the Aldehyde Dehydrogenase Family (ALDH1A3) Primary screen (AID 2061315)

Compound	Potency [1]	Potency [2]	activity change, negative = inhibition [1]	activity change, negative = inhibition [2]
FC(F)(F)c1ccccc1-c1nc(NCc2cccs2)c2ccccc2n1	inactive	inactive		
Cc1cc(C)nc(NC(=S)N2CCN(c3ccc(Cl)c(C(F)(F)F)c3)CC2)c1	inactive	inactive		
Cc1ccc(S(=O)(=O)Nc2cnccc2C(=O)Nc2nc(-c3ccc(C)c(C)c3)cs2)cc1	inactive	inactive		
Cc1cc(C)nc(NC(=S)N2CCN(c3cc(C#N)cc(C#N)c3)CC2)c1	inactive	inactive		
O=S(=O)(c1ccc2c(c1)OCCO2)N1CCN(S(=O)(=O)c2c(F)cc(F)cc2F)CC1	inactive	inactive		
O=C(Nc1ncc(Cc2ccccc2)s1)c1ccc(-c2cccc([N+](=O)[O-])c2)o1	inactive	inactive		
CC(=O)Nc1sc2c(c1-c1ccc3c(c1)OCCO3)CCNC2	inactive	inactive		
CC(C)(C)NC(=O)N1CCC(C(=O)Nc2ccc([S+](=O)([O-])Nc3nccs3)cc2)CC1	inactive	inactive		
O=S(=O)(c1ccc(F)cc1)N1CCN(S(=O)(=O)c2ccc3c(c2)OCCO3)CC1	inactive	inactive		
CCCn1c(C)nc2c(N3CCCN(Cc4ccccc4)CC3)nc(C)nc21	inactive	inactive		
Clc1cccc(-c2ccc3ncnc(NCc4ccc5c(c4)OCO5)c3c2)c1	inactive	inactive		
O=C(c1ccc[nH]1)c1cc(Cl)ccc1NC(=O)[C@@H]1CCCN1	inactive	inactive		
CCCn1c(-c2ccc(F)cc2)nc2c(NC3CCN(Cc4ccccc4)CC3)nc(C)nc21	inactive	inactive		
NC(=O)c1ccccc1-c1noc(-c2ccccc2F)n1	inactive	inactive		
Cc1cc(-c2nnc3n2CCCCC3)c(C)n1-c1ccccc1	inactive	inactive		
Cc1cc(NS(=O)(=O)c2ccc(NC(=O)Cc3ccc(Cl)cc3)cc2)no1	inactive	inactive		
COc1ccc(C(F)(F)F)cc1NC(=O)C(OC(=O)CNC(=O)c1ccccc1)c1ccccc1 (stereo not given)	inactive	inactive		
O=C(NCCc1nc2ccccc2n1CCOc1cc(F)ccc1F)C1CCCCC1	inactive	inactive		
O=C1CCc2cc(S(=O)(=O)Nc3ccc(F)c(Cl)c3)c(F)cc2N1	inactive	inactive		
CS(=O)(=O)c1ccc(C(=O)OCC(=O)N2CCOCC2)cc1[N+](=O)[O-]	inactive	inactive		
CCNc1nc(C#N)nc2c1ncn2-c1cc(F)cc(F)c1	inactive	inactive		
CCCCCNc1oc(-c2cccc3ccccc23)nc1C#N	inactive	inactive		
O=C(Nc1ccccc1)c1cccs1	inactive	inactive		
Cc1ccc(-c2cc(C(=O)Nc3ccn[nH]3)c3ccccc3n2)cc1C	inactive	inactive		
COc1ccc(CCc2nc3c(C)c(-c4c(C)noc4C)c(C)cc3n2CCN2CCOCC2)cc1	inactive	inactive		

Compound	Potency [1]	Potency [2]	activity change, negative = inhibition [1]	activity change, negative = inhibition [2]
CC(C)c1ccccc1-c1ncc(N(C)C)c(NCc2ccc(-c3cccnc3)cc2)n1	inactive	inactive		
O=C(NCc1ccc(Cl)c(Cl)c1)Nc1nnc(-c2ccncc2)s1	inactive	inactive		
Cc1cc(C)n2ncc(C(=O)NCC(C)C)c2n1	inactive	inactive		
Cc1cccc(CNc2ccnc(-c3ccc(C(F)(F)F)cc3)n2)c1	inactive	inactive		
COc1cccc(-c2nnc3n2N=C(c2c(OC)cccc2OC)CS3)c1	inactive	inactive		
Cc1ccc(OCCn2c(CCNC(=O)c3cc(F)cc(F)c3)nc3ccccc32)cc1	inactive	inactive		
Cc1cc(NC(=O)c2ccc(C)c(Nc3nccc(-c4cccnc4)n3)c2)cc(-n2cnc(C)c2)c1	inactive	inactive		
O=S(=O)(NC1CCN(S(=O)(=O)c2ccc3c(c2)OCCO3)C1)c1c(F)cccc1F (stereo not given)	inactive	inactive		
Cc1cccc(-c2ccc3ncnc(N(C)Cc4ccco4)c3c2)c1	inactive	inactive		
COc1cccc(NS(=O)(=O)c2ccc(C)cc2)c1C(=O)Nc1nc(-c2ccccc2)cs1	inactive	inactive		
O=C(O)C[C@H]1CCC(=O)[C@@H]1C/C=C\CCO	inactive	inactive		
COc1ccc(-c2nnc3n2N=C(c2ccc(OC)cc2OC)CS3)cc1	inactive	inactive		
N#Cc1ccnc(N2C(=O)CC[C@H]2C(=O)N(c2cncc(F)c2)[C@@H](C(=O)NC2CC(F)(F)C2)c2ccccc2Cl)c1	inactive	inactive		
O=C(OCC#CCSc1nnc(-c2cccc(F)c2)o1)c1ccc(F)cc1	inactive	inactive		
CC(=O)Nc1sc2c(c1-c1nc3ccccc3s1)CCS(=O)(=O)C2	inactive	inactive		
O=S(=O)(c1cccc2ccccc12)n1ccc2ccc(N3CCN4CCCC4C3)cc21 (stereo not given)	inactive	inactive		
Cc1ccccc1CSc1nc2ncc(Br)cc2[nH]1	inactive	inactive		
Cc1nc(N2CCOCC2)c2nc(-c3ccccc3)n(C(C)CN(C)C)c2n1 (stereo not given)	inactive	inactive		
COc1ccc(C2Nc3ccccc3C(=O)N2Cc2cccnc2)cc1COc1c(C)cccc1C (stereo not given)	inactive	inactive		
COc1ccc(C(=O)O)cc1COc1ccc(NC(C)=O)cc1	inactive	inactive		
CC(C)(C)OC(=O)NCc1nnc(-c2cc3ccccc3[nH]2)s1	inactive	inactive		
O=c1c2ccccc2nc2sc(Nc3cccc(Cl)c3)nn12	inactive	inactive		
O=S(=O)(Nc1nccs1)c1ccc(NCc2ccccc2O)cc1	inactive	inactive		
N[C@H]1CCN(c2cnc3c(O)ccc(C(=O)O)c3c2)C1	inactive	inactive		
CC1=C[C@@H]2[C@H]3[C@@H]4O[C@@](C)(CC[C@H]4O)[C@H]3CC(=O)[C@]23C(=O)N[C@@H](CC(C)C)[C@@H]3[C@@H]1C	inactive	inactive		

Compound	Potency [1]	Potency [2]	activity change, negative = inhibition [1]	activity change, negative = inhibition [2]
CCCn1c(-c2ccc(F)cc2)nc2c(NC(C)CCCN(CC)CC)nc(C)nc21 (stereo not given)	inactive	inactive		
Cc1cc(NS(=O)(=O)c2ccc3c(c2)CCC(=O)N3)ccc1F	inactive	inactive		
Cc1ccsc1C1N=C(Nc2nc3ccccc3o2)NC2=C1C(=O)CCC2 (stereo not given)	inactive	inactive		
CC(=O)Nc1sc2c(c1-c1ccc3nc[nH]c3c1)CCNC2	inactive	inactive		
Cc1ccc(OCCn2c(CCNC(=O)C3CCCCCC3)nc3ccccc32)cc1	inactive	inactive		
COc1cccc(CN2C(=O)c3ccccc3NC2c2ccc(OC)c(COc3c(C)cc(NC(C)=O)cc3C)c2)c1 (stereo not given)	inactive	inactive		
O=C(NC(NC(=S)Nc1ccc(F)c([N+](=O)[O-])c1)C(Cl)(Cl)Cl)C(c1ccccc1)c1ccccc1 (stereo not given)	inactive	inactive		
COc1cc2c(NC3CCN(C(C)C)CC3)nc(N3CCC(F)(F)CC3)nc2cc1OCCCN1CCCC1	inactive	inactive		
C=CCNc1oc(-c2cccc(Cl)c2)nc1C#N	inactive	inactive		
CCOC(=O)C1CCN(C(=O)C2(NC(=O)Nc3ccc(F)cc3F)CCCCC2)CC1	inactive	inactive		
COc1cc(N2CCN(C(=S)Nc3cc(C)cc(C)n3)CC2)cc(C(F)(F)F)c1	inactive	inactive		
CC(=O)O[C@H]1CC(C)(C)CC2[C@]13CO[C@@]21CCC2[C@@]4(C)CC[C@H](O[C@@H]5OC[C@H](O[C@@H]6O[C@H](CO)[C@@H](O)[C@H](O)[C@H]6O[C@@H]6OC[C@@H](O[C@@H]7O[C@H](CO)[C@@H](O)[C@H](O)[C@H]7O)[C@H](O)[C@H]6O)[C@H](O)[C@H]5O[C@@H]5O[C@H](CO)[C@@H](O)[C@H](O)[C@H]5O)[C@@](C)(CO)C4CC[C@@]2(C)[C@]1(C)C[C@H]3O (stereo not given in full)			0.34% [at 11.2 µM]	11.1% [at 11.2 µM]
CNc1nccc(-c2cccc3ccccc23)n1	inactive	inactive		
O=C(c1c(F)cccc1F)N1CCN(S(=O)(=O)c2ccc3c(c2)OCCO3)CC1	inactive	inactive		
C/C=C/c1ccc(O[C@@H]2O[C@H](CO)[C@@H](O)[C@H](O)[C@H]2O)c(OC)c1	inactive	inactive		
O=C(Nc1ccc(-n2cncn2)c(C(F)(F)F)c1)Nc1nnc(-c2ccncc2)s1	inactive	inactive		
CC(NCc1ccc2c(c1)nc(NC(=O)c1ccc(-c3cn[nH]c3)s1)n2CC(C)(C)O)C(C)(C)C (stereo not given)	inactive	inactive		
Fc1ccc(CNc2nc(-c3ccccc3C(F)(F)F)nc3ccccc23)cc1	inactive	inactive		
Cc1ccc(NS(=O)(=O)c2ccc(Cl)cc2)cc1C	inactive	inactive		
CC(C)(C)c1ccc(NC(=O)c2cccs2)cn1	inactive	inactive		
COc1ccc(NC(=O)c2cnn3c(C)cc(C)nc23)cc1	inactive	inactive		
CCS(=O)(=O)N1CCC(C(=O)Nc2ccc(S(=O)(=O)Nc3nccs3)cc2)CC1	inactive	inactive		
COc1cc(F)c(S(=O)(=O)N2CCN(S(=O)(=O)c3ccco3)CC2)c(F)c1	inactive	inactive		
O=C(OC/C=C/CSc1nnc(-c2cccc3ccccc23)o1)c1ccc(F)cc1	inactive	inactive		
Oc1ccc(CCc2c(F)cccc2F)c2cccnc12	inactive	inactive		
